# Sfp PPTase inh: qHTS Assay for Inhibitors of Bacillus subtilis Sfp phosphopantetheinyl transferase (PPTase); 310,000 compounds, 3.5% hits; AID 1490, 2009; 4'-phosphopantetheinyl transferase ffp (Bacillus subtilis), Q9F4F7; Biochemical Sfp PPTase activity, qHTS; Potency, µM, usual class: inhibitors;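 further: the enzyme is Sfp with the accession as filed and its product quenches rhodamine fluorescence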
#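 Fluorescence-quenching assay: 15 nM Sfp-PPTase preincubated 15 min at room temperature with compound, then 5 uM rhodamine-CoA and 12.5 uM BHQ-2-labelled YbbR peptide added. Fluorescence (ex 525/em 598 nm) read at start and after 30 min; difference gives rate.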
# PLK1 PBD block: qHTS for Inhibitors of PLK1-PDB (polo-like kinase 1 - polo-box domain): Primary Screen | 360,000 compounds, 2.8% hits | Potency, µM, usual class: inhibitors | Plk1 PBD binding of FITC phosphopeptide, fluorescence polarization | Serine/threonine-protein kinase PLK1 (Homo sapiens), P53350; further: series mostly up to about 57 µM; nearly all actives have a fitted effect of over 65% in size
# Target sequence (P53350 whole entry, looked up, the tested form may be a part): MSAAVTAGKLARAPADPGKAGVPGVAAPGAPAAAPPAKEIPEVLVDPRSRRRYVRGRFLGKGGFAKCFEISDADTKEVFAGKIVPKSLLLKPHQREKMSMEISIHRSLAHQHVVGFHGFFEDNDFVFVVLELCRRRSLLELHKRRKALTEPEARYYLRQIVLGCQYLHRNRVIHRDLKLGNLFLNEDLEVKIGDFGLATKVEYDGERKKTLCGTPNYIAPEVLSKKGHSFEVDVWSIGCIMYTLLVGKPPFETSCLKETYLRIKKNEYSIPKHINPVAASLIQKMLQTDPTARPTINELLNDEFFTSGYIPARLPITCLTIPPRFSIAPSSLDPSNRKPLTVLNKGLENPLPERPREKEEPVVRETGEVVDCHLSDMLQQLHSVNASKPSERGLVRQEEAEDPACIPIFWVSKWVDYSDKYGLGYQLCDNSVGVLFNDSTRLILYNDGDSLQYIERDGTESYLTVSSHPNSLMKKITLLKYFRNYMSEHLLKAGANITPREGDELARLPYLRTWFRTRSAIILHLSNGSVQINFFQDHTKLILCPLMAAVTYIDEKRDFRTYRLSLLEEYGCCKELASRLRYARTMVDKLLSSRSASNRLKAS
# 12-LOX inh: Primary qHTS assay for inhibitors of human arachidonate 12S-lipoxygenase (ALOX12): Round 2; Polyunsaturated fatty acid lipoxygenase ALOX12 (Homo sapiens), P18054; purified 12hLO, xylenol orange hydroperoxide absorbance; Potency, µM (series often up to 108 µM), most hits filed as inhibitors; 580,000 compounds, 1.1% hits
#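 Purified human 12hLO at 150 nM in 25 mM Hepes, 0.01% Triton X-100, pH 7.0, preincubated 15 min at room temperature with compound. Reaction started with 40 uM arachidonic acid, 30 min at room temperature. Hydroperoxide measured by Fe-xylenol orange, 573/405 nm absorbance ratio.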
# VDR inh: Inhibitors of the vitamin D receptor (VDR): qHTS; VDR-SRC2-3 peptide fluorescence polarization, 2 h; AID 504847, 2011; Potency, µM, most hits filed as inhibitors; Vitamin D3 receptor (Homo sapiens), P11473; 400,000 compounds, 0.93% hits
#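 FP read-out; VDR + SRC2-3 coactivator peptide; 23 nl compound by pintool; 2 h RT incubation; reagents held at 4 deg C, protected from light.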
# Numbers stand for hits; . = inactive; ? = inconclusive; / = not tested or not shown; [ ] = another dose, or the depositor's remark. In the library only some 4.2% were active in any assay of this set; here they are far more common. The call rests on the fitted dose curve; in most records, active means well fitted curve in the direction sought with a large enough effect; inconclusive means small, poorly fitted or top-dose-only effect, or another doubt; inactive means no such curve, though single readings can be large; an effect the other way counts as inactive or inconclusive.
SMILES,Sfp PPTase inh,PLK1 PBD block,12-LOX inh,VDR inh
C/C(=N\NC(=S)Nc1cccc(C)c1)c1ccco1,.,?,?,.
CCOC(=O)c1cc2c(=Cc3ccc(N(C)C)cc3)c3ccccc3n2[n+]1C,/,13µM,?,?
CCOc1ccc(Nc2nc(Cc3nnc(SCC(=O)O)o3)cs2)cc1,45µM,.,.,.
CCCC(=O)Nc1c(I)cc(I)c(C[C@H](CC)C(=O)O)c1I,.,/,/,.
Brc1ccc(NC2=Nc3ccccc3CC2)cc1,.,12µM,.,?
Cc1ccc(NNC(N)=S)cc1Cl,12.6µM,.,28.2µM,79.4µM
O=C(O)CN(CC(=O)O)Cc1cc2c(-c3ccccc3C(=O)O)c3cc(CN(CC(=O)O)CC(=O)O)c(=O)cc-3oc2cc1O,56µM,/,/,?
O=c1oc2ccccc2c(O)c1/C=C1\C=Nc2ccccc21,.,0.597µM,?,.
COc1cc(CNc2ccc(S(N)(=O)=O)cc2)ccc1OCc1ccccc1F,/,.,.,.
Fc1cccc(CN2CCN(c3ncccn3)CC2)c1,45µM,.,?,.
COC(=O)c1c(NC(=O)CSc2nnc(-c3ccco3)n2C)sc(C)c1C,.,29.9µM,.,?
O=C(c1n[nH]c2c1CCCCCC2)N1CCc2nc3cc(-c4ccccc4)[nH]n3c(=O)c2C1,/,/,.,/
O=C1NN(c2cccc(Br)c2)C(=O)/C1=C/c1ccc(-c2cc([N+](=O)[O-])ccc2O)o1,.,19µM,/,.
O=C(CCNC(=O)c1ccccc1)N/N=C/c1ccc([N+](=O)[O-])cc1,.,.,.,.
Cc1cccc(N2C(=O)c3ccc(C(=O)Nc4ccccn4)cc3C2=O)c1,.,.,.,.
Cc1cc(C)cc(N2CN=C3SCC(=O)N3C2)c1,.,.,.,.
COc1ccc(CN2CCNC(=O)C2CC(=O)NC2CCCCCC2)c(C)c1C (configuration not stated),.,.,32µM,.
COc1ccc(Nc2nc(C)cc(C)c2C(N)=O)c(OC)c1,39.8µM,.,.,.
COc1cc(NC(=S)N2CCC(C(O)(c3ccccc3)c3ccccc3)CC2)cc(OC)c1,.,.,40µM,.
Cc1cc(C(=O)NCC(=O)N2CCCCCNC(=O)CC2c2ccccc2)n(C)n1 (configuration not stated),/,/,.,/
O=C(Cc1cccc(C(F)(F)F)c1)Nc1ccccc1,.,24µM,.,.
O=C(C1CC1)N1CCC(c2nnc3n2C(C(=O)N2CCN(c4ncccn4)CC2)CC3)CC1 (configuration not stated),/,/,.[6.33 µM],/
O=C1c2ccccc2S(=O)N1c1cccc(F)c1 (configuration not stated),/,24µM,.,/
CCOc1ccc(NC(=O)CN2C(=O)COc3ccc(S(=O)(=O)N4CCCCC4)cc32)cc1,.,27µM,.,.
Cc1c(NC(=O)COc2ccc3ccc(=O)oc3c2)c(=O)n(-c2ccccc2)n1C,/,.,?,.
SMILES,Sfp PPTase inh,PLK1 PBD block,12-LOX inh,VDR inh
Cn1ncc(Cl)c1C(=O)NC(=S)Nc1sc2c(c1C#N)CCCCC2,?,8.44µM,?,.
Cc1ccc(Nc2nc(-c3cccc(N4C(=O)c5ccccc5C4=O)c3)cs2)cc1,/,/,18µM,/
Cc1ccc(C(=O)/C=C/c2ccccc2[N+](=O)[O-])cc1,.,26.7µM,.,?
COc1cc(C(=O)NS(=O)(=O)c2ccccc2C)ccc1Cc1cn(C)c2ccc(NC(=O)OC3CCCC3)cc12,.,/,.,50µM
CN(C)/N=C/c1ccc(Sc2ccccc2[N+](=O)[O-])o1,.,6µM,.,.
O=C(c1cc(-c2ccncc2)nc2ccc(Br)cc12)N1CCN(Cc2ccc3c(c2)OCO3)CC1,.,.,.,.
COC(=O)N/N=C/c1c(C)nn(-c2cccc(Cl)c2)c1Cl,.,.,?,.
Cc1cc(C)n(C)c(=O)c1C(=O)N[C@@H]1COCC[C@@H]1OCc1ccccc1,/,/,.,/
Cc1ccc(C(=O)c2sc(Nc3cc(C)cc(C)c3)nc2N)cc1,/,/,.,/
CC(NC(=O)Cc1ccccc1)c1ccccc1 (configuration not stated),.,.,.,.
Cc1cccc(Cl)c1NC(=O)Cn1ccn2nc(-c3ccccc3)c(CO)c2c1=O,/,/,.,/
O=C(Cc1ccccc1)NC1(O)C(=O)c2ccccc2C1=O,.,.,?,35µM
CCSc1nnc(NC(=O)C(C)C)s1,.,.,.,.
Cc1ccc(NC(=O)Nc2cc(S(C)(=O)=O)ccc2Cl)cc1,.,.,.,.
COCCN1C[C@@H](CO)O[C@@H](n2cnc3c(NCC(C)C)ncnc32)C1,/,.,.,/
CCC(=O)Nc1ccccc1-c1nc2ccccc2n(CC(=O)c2ccc(C)cc2)c1=O,/,/,?,.
Cc1cc(C)nc(SCC(=O)NC2CCCC2)n1,.,.,.,.
C=C1CCN(Cc2ccccc2)S(=O)(=O)c2ccccc21,.,.,.,.
COc1cccc(Nc2nc(-c3ccccc3)cs2)c1,/,/,1µM,/
COc1ccc(-n2c(=O)c3ccccc3n(CC(=O)Nc3cc(C)on3)c2=O)cc1OC,44.7µM,.,.,.
CCN(CC)C(=O)c1sc2[nH]c(=S)n(-c3ccccc3)c(=O)c2c1C,79.4µM,.,?,.
O=C(CCN1Cc2ccccc2C1)c1ccc2c(c1)OCCO2,?,24µM,?,.
CNc1ccccc(-c2ccc3ccccc3n2)c1=O,56µM,.,?,.
CC(=O)Nc1cccc(/C(C)=N/Nc2ccc(S(=O)(=O)Nc3ccccc3C(=O)O)cc2[N+](=O)[O-])c1,/,23.8µM,?,?
CC(=O)NNC(=S)NC(=O)c1ccccc1,18µM,.,?,.
SMILES,Sfp PPTase inh,PLK1 PBD block,12-LOX inh,VDR inh
Cc1ccccc1/C=N/Nc1ncnc2nc[nH]c12,.,.,.,.
Cc1ccc(C)c(NC(=S)NNc2ccc(F)cc2F)c1,.,?,?,10µM
CCN(CC)S(=O)(=O)c1cccc(-c2n[nH]c(=S)n2/N=C/c2ccc(OC(F)F)cc2)c1,?,?,?,.
COc1ccc(-c2cc(-c3ccccc3)nc(SCC(=O)CC(=O)OC(C)C)c2C#N)cc1,/,/,.,.
Cn1c(-c2ccccc2)cnc1NCc1ccccc1,.,.,?,.
O=C(NNC(=S)Nc1ccccc1)NNC(=S)Nc1ccccc1,.,.,.,.
COc1ccc(-c2nnc(-c3ccco3)o2)cc1OC,/,/,.,/
Cc1ccc(NC(=S)NCc2ccc(F)cc2)c(C)c1,.,.,?,.
C/C(=N\Nc1ccccn1)c1ccc(Br)s1,/,.,?,.
Cc1ccc(NC(=O)CCS(=O)(=O)c2ccc(Br)s2)cc1,.,27µM,.,.
CCc1ccc(NC(=O)Cn2c(SC)nc3ccccc32)cc1,.,.,.,.
